Records with an inconclusive call do not appear. Active and inactive are the calls of the source.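 How the source made its calls, unless noted: active means thallium flux through the channel raised or lowered by more than 3 SD from vehicle-only wells, actives on both sides; inactive means the rest.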
Legend:
[1] = growth inhibition of DIPG glioma cells, dose response, cell-based, JHH-DIPG-1, MIPE4.0, CellTiter-Glo, qHTS (AID 1347062; cut-off not given, nearly all actives have AC50 up to about 27 µM); details: JHH-DIPG-1 viability, CellTiter-Glo ATP luminescence
[2] = growth inhibition of DIPG glioma cells, dose response, cell-based, SU-DIPG-IV, MIPE4.0, CellTiter-Glo, qHTS (AID 1347063; cut-off not given, nearly all actives have AC50 up to about 30 µM;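 further: compound exposure lasted 48 hours before the viability readout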); details: SU-DIPG-IV viability, CellTiter-Glo ATP luminescence
[3] = viability loss in pontine glioma line – cell-based, SU-DIPG-XXV, MIPE5.0, CellTiter-Glo, qHTS, dose response (AID 1347065; cut-off not given, nearly all actives have AC50 up to about 26 µM;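 further: cells exposed to compound for 48 hours before ATP readout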); details: CellTiter-Glo ATP luminescence
[4] = SU-DIPG-VI glioma cell viability, MIPE4.0 library, CellTiter-Glo luminescence, qHTS (AID 1347066; cut-off not given, nearly all actives have AC50 up to about 30 µM;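 further: cells exposed to compound for 48 hours before readout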); details: CellTiter-Glo ATP luminescence
[5] = reducers of polyQ inclusions in PC12 cells, cell-based, NGF-treated PC12, GFPQ80 (AID 1614); details: PC12 NGF-treated GFP-polyQ80 inclusion reduction;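 further: lower means fewer inclusions and 0 means no inclusions at all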
[6] = test system: Aerobactin synthetase IucA (Klebsiella pneumoniae); experiment: IucA aerobactin synthetase inhibitors, biochemical, Tocris library, absorbance (AID 1345561; call rule not given here;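 further: 100% = enzyme without compound and 0% = no enzyme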); details: purified IucA enzyme assay, absorbance (OD) read-out; stronger effect = lower value;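 tested at 8 µM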
[7] = growth inhibition of DIPG glioma cells, dose response, cell-based, SU-DIPG-XIII, MIPE4.0, CellTiter-Glo, qHTS (AID 1347061; cut-off not given, nearly all actives have AC50 up to about 37 µM;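 further: cells exposed to compound for 48 hours before readout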); details: SU-DIPG-XIII viability, CellTiter-Glo ATP luminescence
[8] = growth inhibition of DIPG glioma cells, dose response, cell-based, SU-DIPG-XIII, MIPE5.0, CellTiter-Glo, qHTS (AID 1347064; cut-off not given, nearly all actives have AC50 up to about 23 µM); details: SU-DIPG-XIII viability, CellTiter-Glo ATP luminescence
[9] = molecular target: ATP-dependent translocase ABCB1 (Homo sapiens) (UniProt P08183); experiment: MDR1 (ABCB1) efflux transporter inhibition, cell-based (AID 377; in the data active means fluorescence slope change above about 50%); details: MDR1-expressing cells, fluorescent substrate accumulation slope; stronger effect = higher value; concentration not given here
ATP-dependent translocase ABCB1 (Homo sapiens), sequence (P08183 whole entry, looked up): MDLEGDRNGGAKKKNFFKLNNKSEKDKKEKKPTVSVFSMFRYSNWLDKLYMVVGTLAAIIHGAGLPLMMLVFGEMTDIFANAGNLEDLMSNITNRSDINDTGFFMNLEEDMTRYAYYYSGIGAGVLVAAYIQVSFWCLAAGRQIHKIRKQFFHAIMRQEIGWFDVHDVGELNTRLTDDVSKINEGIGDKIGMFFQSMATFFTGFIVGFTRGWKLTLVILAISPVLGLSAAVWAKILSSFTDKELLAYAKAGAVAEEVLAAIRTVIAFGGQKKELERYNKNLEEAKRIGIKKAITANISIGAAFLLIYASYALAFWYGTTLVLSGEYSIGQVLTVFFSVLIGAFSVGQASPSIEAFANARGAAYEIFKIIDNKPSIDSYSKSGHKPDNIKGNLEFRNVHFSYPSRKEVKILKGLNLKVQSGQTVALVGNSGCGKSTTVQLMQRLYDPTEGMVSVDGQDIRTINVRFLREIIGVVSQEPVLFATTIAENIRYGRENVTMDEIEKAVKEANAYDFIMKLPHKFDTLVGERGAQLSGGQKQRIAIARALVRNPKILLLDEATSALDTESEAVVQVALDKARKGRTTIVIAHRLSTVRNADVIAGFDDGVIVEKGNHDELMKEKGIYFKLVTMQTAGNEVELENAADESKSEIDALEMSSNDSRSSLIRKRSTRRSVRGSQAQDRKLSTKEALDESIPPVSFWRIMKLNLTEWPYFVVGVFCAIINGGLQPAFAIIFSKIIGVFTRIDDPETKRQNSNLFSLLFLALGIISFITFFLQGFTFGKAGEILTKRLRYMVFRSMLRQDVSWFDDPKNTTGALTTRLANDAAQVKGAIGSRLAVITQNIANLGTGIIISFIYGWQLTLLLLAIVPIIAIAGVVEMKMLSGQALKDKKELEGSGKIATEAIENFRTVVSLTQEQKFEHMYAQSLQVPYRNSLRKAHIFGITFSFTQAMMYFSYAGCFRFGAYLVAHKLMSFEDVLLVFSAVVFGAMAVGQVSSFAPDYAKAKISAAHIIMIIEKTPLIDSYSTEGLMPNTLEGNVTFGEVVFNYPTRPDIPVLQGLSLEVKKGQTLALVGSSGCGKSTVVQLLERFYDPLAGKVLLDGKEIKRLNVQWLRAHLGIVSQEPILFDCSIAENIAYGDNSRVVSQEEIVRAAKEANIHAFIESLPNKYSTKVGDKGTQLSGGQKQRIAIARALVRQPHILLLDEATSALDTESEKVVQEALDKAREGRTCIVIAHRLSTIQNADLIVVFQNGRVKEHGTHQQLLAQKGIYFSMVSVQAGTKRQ

F380Y/beta1 = experiment: modulators of BK channel variants, profiling panel, selectivity assay, cell-based, U2OS BacMam, thallium flux, beta subunits (AID 1259406); details: at 30 µM;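 further: initial slope of Thallos dye fluorescence rise after thallium is added; log ratio against the mean of 0.3% DMSO vehicle wells on the same plate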
F380Y/beta4 = experiment: as above; details: at 30 µM
R275C/beta4 = experiment: as above; details: at 30 µM
R275C/Slo1WT/beta2 = experiment: as above; details: at 30 µM
[10] = growth inhibition of DIPG glioma cells, dose response, cell-based, SU-DIPG-XVII, MIPE5.0, CellTiter-Glo, qHTS (AID 1347060; cut-off not given, nearly all actives have AC50 up to about 26 µM); details: SU-DIPG-XVII viability, CellTiter-Glo ATP luminescence
[11] = SU-DIPG-XXV glioma cell viability, MIPE5.0 library, qHTS (AID 1347068; cut-off not given, nearly all actives have IC50 up to about 30 µM)
[12] = JHH-DIPG-1 glioma cell viability, MIPE5.0 library, CellTiter-Glo luminescence, qHTS (AID 1347067; cut-off not given, nearly all actives have AC50 up to about 26 µM;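 further: cells exposed to compound for 48 hours before readout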); details: JHH-DIPG-1 glioma viability, CellTiter-Glo ATP luminescence

Cc1c(-c2ccc(O)cc2)n(Cc2ccc(OCCN3CCCCCC3)cc2)c2ccc(O)cc12
inactive: outcome [1] | outcome [2] | outcome [4]
active: AC50 [3] 20.9 µM

Cc1ccc(O)cc1
2: inclusion score [5]

O=C(O)CCC(=O)OC[C@@H](NC(=O)C(Cl)Cl)[C@H](O)c1ccc([N+](=O)[O-])cc1
2: inclusion score [5]

CNS(=O)(=O)CCc1ccc2[nH]cc(C3CCN(C)CC3)c2c1
inactive: outcome [2]

Cc1cccc(Nc2cc(Cl)nc(SCC(=O)O)n2)c1C
inactive: remaining activity [6] 107%

CCCCCCCCCCCCCCCCCCOP(=O)([O-])OC1CC[N+](C)(C)CC1
inactive: outcome [7] | outcome [1] | outcome [8] | outcome [4]

COC(=O)C1=C(C)NC(C)=C(C(=O)OCCN(C)Cc2ccccc2)C1c1cccc([N+](=O)[O-])c1 (stereo not given)
active: log fold change Tl+ flux (F380Y/beta4) -0.137 | log fold change Tl+ flux (R275C/beta4) 0.196
inactive: fluorescence slope change [9] 15.7% | log fold change Tl+ flux (F380Y/beta1) -0.0357 | log fold change Tl+ flux (R275C/Slo1WT/beta2) 0.00258

CC12CCC(CC1)C(C)(C)O2
2: inclusion score [5]

C[C@@H](C1=C(CCN(C)C)Cc2ccccc21)c1ccccn1
inactive: remaining activity [6] 105%

COCCCOc1ccnc(CS(=O)c2nc3ccccc3[nH]2)c1C (stereo not given)
inactive: outcome [10] | outcome [7] | outcome [1] | outcome [2] | outcome [3] | outcome [4] | outcome [11]

CN1CCN(C2=Nc3cc(Cl)ccc3Nc3ccccc32)CC1
active: AC50 [3] 13.2 µM | log fold change Tl+ flux (F380Y/beta1) 0.177 | log fold change Tl+ flux (F380Y/beta4) 0.214 | log fold change Tl+ flux (R275C/beta4) 0.137
inactive: remaining activity [6] 121% | outcome [1] | outcome [2] | outcome [4] | outcome [11] | log fold change Tl+ flux (R275C/Slo1WT/beta2) 0.0195

COc1c2occc2cc2ccc(=O)oc12
active: fluorescence slope change [9] 78.2%
inactive: outcome [10] | outcome [7] | outcome [1] | outcome [2] | outcome [8] | outcome [4] | outcome [12] | outcome [11] | log fold change Tl+ flux (F380Y/beta1) 0.0099 | log fold change Tl+ flux (F380Y/beta4) 0.0241 | log fold change Tl+ flux (R275C/beta4) 0.0801 | log fold change Tl+ flux (R275C/Slo1WT/beta2) 0.00849
2: inclusion score [5]

CC(C)(C)NCC(O)c1ccc(O)c(CO)c1 (stereo not given)
inactive: outcome [10] | outcome [7] | outcome [1] | outcome [2] | outcome [8] | outcome [3] | outcome [4] | outcome [12] | outcome [11]
2: inclusion score [5]

CN/C(=C\[N+](=O)[O-])NCCSCc1ccc(CN(C)C)o1
inactive: log fold change Tl+ flux (F380Y/beta1) -0.0094 | log fold change Tl+ flux (F380Y/beta4) 0.0499 | log fold change Tl+ flux (R275C/beta4) -0.0213 | log fold change Tl+ flux (R275C/Slo1WT/beta2) -0.015
active: fluorescence slope change [9] 105%
2: inclusion score [5]

Cc1cc(NS(=O)(=O)c2ccc(N)cc2)no1
inactive: outcome [1] | outcome [2] | log fold change Tl+ flux (F380Y/beta1) -0.0321 | log fold change Tl+ flux (F380Y/beta4) -0.00222 | log fold change Tl+ flux (R275C/beta4) -0.0559 | log fold change Tl+ flux (R275C/Slo1WT/beta2) -0.0702
2: inclusion score [5]
active: fluorescence slope change [9] 62% | AC50 [7] 2.96 µM

O=C(O)CCc1nc(-c2ccccc2)c(-c2ccccc2)o1
active: log fold change Tl+ flux (F380Y/beta1) 0.171
inactive: log fold change Tl+ flux (F380Y/beta4) 0.0201 | log fold change Tl+ flux (R275C/beta4) 0.0678 | log fold change Tl+ flux (R275C/Slo1WT/beta2) 0.0514

O=C1CN(/N=C/c2ccc([N+](=O)[O-])o2)C(=O)N1
active: fluorescence slope change [9] 98.9%
2: inclusion score [5]

O=C(CCCN1CCC(O)(c2ccc(Cl)cc2)CC1)c1ccc(F)cc1
inactive: fluorescence slope change [9] 23.3% | remaining activity [6] 128% | outcome [7] | outcome [2] | outcome [4] | log fold change Tl+ flux (F380Y/beta1) 0.0554 | log fold change Tl+ flux (F380Y/beta4) 0.0709 | log fold change Tl+ flux (R275C/beta4) -0.0662 | log fold change Tl+ flux (R275C/Slo1WT/beta2) -0.0319
